Measurements published in the supplement of paper PMC12636033.
± gives the standard deviation of the averaged measurements. Over roughly 33,000 sequences, “E-score (rank enrichment, -0.5 to 0.5)” has its median near -0.0068; the highest 2% begin near 0.24. Many of the other results were omitted from the sample, so the highest values are more common in it than they were.

What follows are sequences tested on muMax20 (Max(13-93) K31hArg/K57hArg, M65Nle) (assay: PBM 8-mer E-score (E-score (rank enrichment, -0.5 to 0.5)); higher = stronger preferential binding).
Protocol: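 Protein binding microarray (universal PBM chip covering all 10-mers in fixed probe flanks) with chemically synthesized human Max(13-93) bHLH-LZ analogs (not full-length Max) bearing noncanonical residues (hArg, Tha, Aib, Nle at 65) and aromatic Cys staples. Read-out per 8-mer (and its reverse complement): E-score (rank-based enrichment, -0.5 to 0.5) and Z-score of median probe intensity.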

First: AAGTCATT
Second: CTGTTACA
The “PBM 8-mer E-score” value of the first is higher: 0.131 ± 0.027 for the first, 0.0334 ± 0.0084 for the second.

First: ATGTTACC
Second: ATGTTACA
The “PBM 8-mer E-score” value of the first is lower: 0.106 ± 0.016 for the first, 0.239 ± 0.025 for the second.

First: CTATCTAA
Second: AAATGTAC
The “PBM 8-mer E-score” value of the first is lower: 0.0704 ± 0.073 for the first, 0.238 ± 0.048 for the second.

Going from CAATGTAC to GAATGTAC, the “PBM 8-mer E-score” value falls from 0.115 ± 0.019 to -0.0364 ± 0.078.

First: AAATGTAG
Second: AAATGTAT
The “PBM 8-mer E-score” value of the first is lower: 0.0928 ± 0.084 for the first, 0.241 ± 0.013 for the second.

Compared with AAATGTGT, ACAGGCCT is lower in “PBM 8-mer E-score” value: 0.175 ± 0.1 for the first, -0.0825 ± 0.039 for the second.

AGCAGTAA and ACAGCGGA are within error of each other in “PBM 8-mer E-score” value: -0.0641 ± 0.1 for the first, -0.0346 ± 0.033 for the second.

GAATCAGA and GGACGGAA are within error of each other in “PBM 8-mer E-score” value: -0.0136 ± 0.14 for the first, -0.0931 ± 0.17 for the second.

TGATTTAA and AAGTATGA are within error of each other in “PBM 8-mer E-score” value: 0.177 ± 0.05 for the first, 0.071 ± 0.059 for the second.

TAGTATGA and CAGTATGA are within error of each other in “PBM 8-mer E-score” value: 0.247 ± 0.067 for the first, 0.138 ± 0.084 for the second.

TGGAGACA and ACATCTAG are within error of each other in “PBM 8-mer E-score” value: -0.0387 ± 0.082 for the first, -0.0494 ± 0.021 for the second.

AGAGCATA and ATTTCAAC are within error of each other in “PBM 8-mer E-score” value: 0.0465 ± 0.086 for the first, 0.146 ± 0.078 for the second.

ATTTCAAG and CTTTCAAC are within error of each other in “PBM 8-mer E-score” value: 0.104 ± 0.023 for the first, 0.0143 ± 0.071 for the second.

First: ATTTCAAA
Second: GTTTCAAA
The “PBM 8-mer E-score” value of the first is higher: 0.252 ± 0.0095 for the first, 0.162 ± 0.01 for the second.

Compared with CTTTCAAA, ACTGGCTA is lower in “PBM 8-mer E-score” value: 0.267 ± 0.044 for the first, -0.11 ± 0.0093 for the second.

Going from CAGACAGA to GTTCAATA, the “PBM 8-mer E-score” value rises from -0.0661 ± 0.06 to 0.159 ± 0.039.

Going from ATGCAATC to CCACGTGG, the “PBM 8-mer E-score” value rises from 0.126 ± 0.089 to 0.475 ± 0.032.

Going from CCACGTAG to CCACGTGC, the “PBM 8-mer E-score” value rises from -0.156 ± 0.06 to 0.463 ± 0.03.

Compared with CCACGTTC, CGACGTGC is lower in “PBM 8-mer E-score” value: 0.114 ± 0.033 for the first, -0.0517 ± 0.017 for the second.

CGACGTGA and CAACGTGG are within error of each other in “PBM 8-mer E-score” value: 0.124 ± 0.012 for the first, 0.11 ± 0.046 for the second.

CCACGTTA and GCACGTTA are within error of each other in “PBM 8-mer E-score” value: 0.246 ± 0.059 for the first, 0.0863 ± 0.14 for the second.

First: CCACGTGA
Second: CCACGTCC
The “PBM 8-mer E-score” value of the first is higher: 0.43 ± 0.082 for the first, -0.0476 ± 0.004 for the second.

CTACGTGA and ACGGTGAT are within error of each other in “PBM 8-mer E-score” value: -0.0185 ± 0.092 for the first, 0.0166 ± 0.12 for the second.

ACTGGACT and CACTCGAG are within error of each other in “PBM 8-mer E-score” value: -0.0734 ± 0.014 for the first, -0.165 ± 0.12 for the second.

TCACTCAA and TCCAGCAA are within error of each other in “PBM 8-mer E-score” value: 0.0768 ± 0.022 for the first, 0.0563 ± 0.029 for the second.

First: CTGGCCTC
Second: GTGCTAGA
The “PBM 8-mer E-score” value of the first is lower: -0.191 ± 0.03 for the first, 0.0749 ± 0.058 for the second.

Going from CTAGGGAA to GGGCCCCC, the “PBM 8-mer E-score” value falls from 0.00576 ± 0.011 to -0.386 ± 0.075.

Going from CAAACCCA to TGCAAGCA, the “PBM 8-mer E-score” value falls from 0.212 ± 0.0064 to -0.0637 ± 0.018.

CAGTGCAG and CCTAGACA are within error of each other in “PBM 8-mer E-score” value: -0.189 ± 0.011 for the first, -0.0468 ± 0.14 for the second.

Going from AACAGGGA to ACGCACGT, the “PBM 8-mer E-score” value rises from 0.0422 ± 0.055 to 0.288 ± 0.066.

First: ACGCACGC
Second: ACGCACAG
The “PBM 8-mer E-score” value of the first is higher: 0.174 ± 0.014 for the first, -0.11 ± 0.11 for the second.

AAGCACGG and ACGCACAA are within error of each other in “PBM 8-mer E-score” value: -0.0498 ± 0.039 for the first, 0.0465 ± 0.071 for the second.

Going from AAGCACGA to AAGCACGT, the “PBM 8-mer E-score” value rises from 0.0985 ± 0.076 to 0.297 ± 0.12.

Compared with ACGCACGA, ACGCACAT is higher in “PBM 8-mer E-score” value: 0.0808 ± 0.025 for the first, 0.277 ± 0.039 for the second.

ACGACTCA and CGCACTCA are within error of each other in “PBM 8-mer E-score” value: -0.0769 ± 0.055 for the first, -0.0736 ± 0.0069 for the second.

First: CTCAAATA
Second: CATTGACC
The “PBM 8-mer E-score” value of the first is lower: 0.0362 ± 0.0096 for the first, 0.105 ± 0.047 for the second.

GGGTCGAC and AGCCTCAT are within error of each other in “PBM 8-mer E-score” value: -0.00629 ± 0.1 for the first, 0.0933 ± 0.064 for the second.

Compared with ATTAATCA, ATTAAGTG is lower in “PBM 8-mer E-score” value: 0.2533 ± 0.00043 for the first, 0.148 ± 0.031 for the second.

Going from ATTAATCC to ATAATTTA, the “PBM 8-mer E-score” value rises from 0.154 ± 0.022 to 0.244 ± 0.038.

ATAATTTG and ATTAATTC are within error of each other in “PBM 8-mer E-score” value: 0.167 ± 0.077 for the first, 0.219 ± 0.0076 for the second.

GTTAATCA and ATTAATTA are within error of each other in “PBM 8-mer E-score” value: 0.204 ± 0.072 for the first, 0.258 ± 0.064 for the second.

Compared with GTAATTTA, ATTAAGTA is higher in “PBM 8-mer E-score” value: 0.0797 ± 0.016 for the first, 0.24 ± 0.02 for the second.

ATTAATTG and GTTAAGTA are within error of each other in “PBM 8-mer E-score” value: 0.136 ± 0.075 for the first, 0.063 ± 0.021 for the second.

CCTCGATC and GCCCATTA are within error of each other in “PBM 8-mer E-score” value: -0.0647 ± 0.046 for the first, -0.0555 ± 0.034 for the second.

Going from CGGCGGAC to GCAGGGCC, the “PBM 8-mer E-score” value rises from -0.282 ± 0.091 to -0.171 ± 0.013.

CCTCGGTA and CTCCGGAG are within error of each other in “PBM 8-mer E-score” value: -0.295 ± 0.042 for the first, -0.227 ± 0.079 for the second.

TACTGTGA and GGGAACGA are within error of each other in “PBM 8-mer E-score” value: 0.0496 ± 0.099 for the first, -0.0255 ± 0.026 for the second.

ATTAGGAC and AGCACTAG are within error of each other in “PBM 8-mer E-score” value: 0.0695 ± 0.13 for the first, 0.0808 ± 0.12 for the second.

Compared with AAAGATCG, ATAAATTG is higher in “PBM 8-mer E-score” value: -0.152 ± 0.035 for the first, 0.157 ± 0.013 for the second.

Compared with CTAAATTA, ATAAATTA is higher in “PBM 8-mer E-score” value: 0.0189 ± 0.047 for the first, 0.262 ± 0.08 for the second.

First: CCGTAGTC
Second: AAGGAGAA
The “PBM 8-mer E-score” value of the first is lower: -0.131 ± 0.045 for the first, 0.172 ± 0.0052 for the second.

Going from AACGTGTA to GACGTGTA, the “PBM 8-mer E-score” value falls from 0.2 ± 0.026 to 0.0986 ± 0.0068.

Going from CACGTGTA to CCCGTGTC, the “PBM 8-mer E-score” value falls from 0.444 ± 0.054 to -0.147 ± 0.032.

AACGTGTC and TAAGTGTA are within error of each other in “PBM 8-mer E-score” value: 0.145 ± 0.043 for the first, 0.159 ± 0.064 for the second.

Going from CACGTGTC to AAAGTGTA, the “PBM 8-mer E-score” value falls from 0.448 ± 0.053 to 0.12 ± 0.1.

In the case of CAAGTGTA, the “PBM 8-mer E-score” value is reported as 0.244 ± 0.042.
